NPC1 prom act: NPC1 promoter activation | Huh7 NPC1 promoter luciferase reporter, 24 h | Potency, µM (titrated, usually from 9.22 µM), without a hit: at the highest dose activation, most hits filed as activators | actives 2.4% (n = 320,000) | AID 485313; note: % of control where 0% means no effect; nearly all actives have a fitted effect of over 60% in size
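Huh7 cells stably carrying NPC1 promoter–luciferase, plated in Opti-MEM with 10% FBS for 2 h, were exposed to compound in DMSO for 24 h at 37 °C; luciferase reagent was added for 10 min and luminescence read.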
Rab9 promoter act: activators of Rab9 promoter. Huh7 Rab9 promoter-luciferase reporter, luminescence, 24 h. AID 485297. Potency, µM (titrated, usually from 9.22 µM), for inactives: at the highest dose activation, negative = inhibition, hits mostly activators. actives 2.8% (n = 320,000); note: % of control where 0% means no effect; nearly all actives have a fitted effect of over 60% in size
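Promoter activation is measured as luciferase luminescence in Huh7 cells stably transfected with a Rab9 promoter–luciferase construct, following 24 h compound exposure at 37 °C and 10 min reagent incubation at ambient temperature.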
FLuc counter: firefly luciferase modulation, counter-screen for miR-21 project. P08659. purified FLuc, Km substrates, luminescence inhibition. Potency, µM (series often up to 57.5 µM), without a hit: top-dose activity change, negative = inhibition, usual class: inhibitors. actives 6.9% (n = 360,000);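 note: plate controls were vehicle for no effect and reference inhibitor for full effect; nearly all actives have a fitted effect of over 55% in size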
Target sequence (P08659 whole entry, looked up): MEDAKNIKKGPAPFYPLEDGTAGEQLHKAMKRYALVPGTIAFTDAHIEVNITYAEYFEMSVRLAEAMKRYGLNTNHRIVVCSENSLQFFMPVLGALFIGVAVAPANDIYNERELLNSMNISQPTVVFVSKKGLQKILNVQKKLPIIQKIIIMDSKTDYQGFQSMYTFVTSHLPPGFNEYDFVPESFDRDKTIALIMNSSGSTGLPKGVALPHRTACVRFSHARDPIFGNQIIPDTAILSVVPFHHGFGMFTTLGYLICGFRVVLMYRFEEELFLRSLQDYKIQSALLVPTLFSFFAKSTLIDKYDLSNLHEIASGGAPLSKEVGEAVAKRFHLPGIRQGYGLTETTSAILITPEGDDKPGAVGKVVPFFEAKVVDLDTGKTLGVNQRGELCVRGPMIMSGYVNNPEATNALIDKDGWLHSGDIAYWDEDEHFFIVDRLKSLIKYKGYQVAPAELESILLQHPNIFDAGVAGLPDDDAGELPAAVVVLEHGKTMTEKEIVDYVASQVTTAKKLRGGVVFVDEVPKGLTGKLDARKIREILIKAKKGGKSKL
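Purified P. pyralis luciferase, 10 nM final, with Km-level 10 uM D-luciferin and 10 uM ATP in 50 mM Tris acetate pH 7.5, 10 mM Mg acetate, 0.01% Tween-20, 0.05% BSA; 6-point qHTS titration about 60 µM downward; luminescence read.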
SMN2 splice up: SMN2 splice variant enhancement; HEK293 SMN2-luciferase splicing reporter, luminescence, 30-36 h; Potency, µM (titrated, usually from 46.1 µM), without a hit: top-dose activity change, positive = activation, actives largely listed as activators; actives 2.8% (n = 210,000); AID 1458; note: % of control where 0% means no effect; nearly all actives have a fitted effect of over 55% in size
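HEK293 cells carry an SMN2 minigene-luciferase reporter in which exon 7 inclusion puts luciferase in frame. Cells were seeded at 2000 cells/well, attached for 10-12 hours, then exposed to compounds for 30-36 hours at 37C before ONE-Glo luminescence.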
ELG1 repair inh: ELG1-dependent DNA repair inhibition. actives 2.3% (n = 330,000). Potency, µM (series often up to 46.1 µM), for the others: at the highest dose activity change, negative = inhibition, usual class: inhibitors. AID 504467. HEK293T ELG1-luciferase reporter, luminescence, 16 h; DNA damage induced by 5-fluorouridine; note: % is set by controls: 0 for no effect and ±100 for the full control effect; nearly all actives have a fitted effect of over 55% in size
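Overnight (16 hr) co-exposure of 2,000 cells/well to 5-fluorouridine and compound at 37 °C preceded detection. Luciferase was quantified via ONE-Glo luminescence; loss of signal denotes inhibition.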
ELG1 genotoxic: inducers of genotoxicity in HEK293T ELG1-luciferase cells; Potency, µM (highest dose often 46 µM), for the others: at the top dose activity change, positive = activation, usual class: activators; HEK293T ELG1-luciferase reporter, luminescence, 16 h; actives 1.3% (n = 330,000); note: % of control where 0% means no effect; nearly all actives have a fitted effect of over 60% in size
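Genotoxicity was scored as increased ELG1-luciferase reporter signal, measured by ONE-Glo luminescence (30 min, room temperature). Compound or vehicle exposure of the HEK293T reporter cells lasted 16 hr at 37°C.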
The depositor's hits bear a star; ? = inconclusive; / = no result shown; [ ] = another dose, or the depositor's remark. Hits are enriched below; roughly 9.4% of the tested compounds scored in any of these assays. Calls come from the whole dose curve; as a rule, active = well fitted curve in the direction sought with a large enough effect; inconclusive = small, poorly fitted or top-dose-only effect, or another doubt; inactive = no such curve, though single readings can be large; an effect the other way counts as inactive or inconclusive. Potency is the fitted concentration of half-maximal effect.

SMILES | NPC1 prom act | Rab9 promoter act | FLuc counter | SMN2 splice up | ELG1 repair inh | ELG1 genotoxic
COc1cccc(/C=C2\SC(=S)N(CC(=O)N(C)C3CCS(=O)(=O)C3)C2=O)c1 (stereo not given) | -1% | -2% | 11µM* | / | 0% | 5%
CCOC(=O)c1sc(NC(=O)c2c(C)nn(Cc3ccccc3)c2C)cc1C | 1% | -8% | 21µM* | -12% | ? | -25%
COc1cc(C=C(c2nc3ccccc3s2)c2nc3ccccc3s2)cc(OC)c1O | 2% | -4% | 15µM* | -16% | ? | -2%
Cn1nccc1C(=O)Nc1ccn(C23CC4CC(CC(C4)C2)C3)n1 | 7% | -2% | 27µM* | -56% | 13% | ?
O=C(OCC(=O)N1CCCC1)c1c(Cl)cccc1Cl | 1% | 0% | -13% | / | ? | 12%
CC(=O)Nc1nnc(SCc2cc(=O)c3cccc(C)c3[nH]2)s1 | / | / | 7% | / | / | /
Cc1ccc(NC(=O)c2cc(C)no2)cc1 | 16% | 17% | ? | / | ? | ?
COc1ccc(S(=O)(=O)NCCc2nnc3ccc(SCC(=O)Nc4ccc(C(F)(F)F)cc4)nn23)cc1 | / | / | -11% | / | / | /
c1ccc(CNc2ncnc3sccc23)cc1 | -13% | -25% | 3% | / | -11% | -5%
CC(/C=C/c1ccco1)=N\NC(=O)c1cc(C)[nH]n1 | 4% | -4% | -2% | 15% | 15% | 13%
C[C@@H]1Cc2c(O)c(O)cc(O)c2C(=O)O1 | 2% | -8% | -2% | / | -3% | -6%
CCC(=O)Nc1ccc(NC(=O)c2cc3ccccc3o2)c(OC)c1 | 2.5µM* | 4µM* | ? | / | ? | ?
O=C(NCc1ccccc1)c1cnc(Cl)c(Cl)c1 | -2% | 12% | -1% | / | 12% | 4%
CN(C)C(=O)c1ccc(COc2ccccc2Br)o1 | ? | ? | 19µM* | 8.9µM* | ? | 21µM*
COc1ccc(NC(=O)Nc2ccc3c(c2)CCC3)cc1 | ? | ? | -13% | / | ? | 21µM*
COc1ccc(N2CC(NC(=O)C(=O)c3c[nH]c4ccccc34)CC2=O)cc1 (stereo not given) | / | / | 3% | / | / | /
O=C(c1cn(-c2ccccc2)nc1-c1cccnc1)N1CCCC(C(F)(F)F)C1 (stereo not given) | -1% | -3% | -11% | / | 3% | -3%
CCOC(=O)c1sc(NC(=O)c2ccccc2)cc1C | 1.6µM* | 0.71µM* | 1.1µM* | 11µM* | ? | 1.3µM*
Cn1nccc1C(=O)Oc1ccc(/C=N/NC(=O)c2ccccc2O)cc1 | -1% | 9% | 17µM* | -17% | 14% | 2%
CCOC(=O)N1CCc2c(sc3c2c(=O)n(Cc2ccccc2)c(=O)n3Cc2c(F)cccc2Cl)C1 | / | / | -1% | -16% | / | /
CCOC(=O)c1[nH]c(C)c(CCC(=O)Nc2ccccc2C(=O)OC)c1C | / | / | 0% | / | / | /
CCOC(=O)c1csc(-c2sccc2Br)n1 | 2.5µM* | 3.2µM* | 1.9µM* | / | ? | 5.2µM*
CCCCn1c(SCC(=O)c2ccccc2)nc2sc3c(c2c1=O)CCCC3 | / | / | 7% | -8% | / | /
CCOC(=O)c1nc(NCc2ccc(Cl)cc2)c2c(C)noc2n1 | / | / | -1% | / | / | /
COc1ccc(CNC(=O)c2nn(-c3ccccc3)cc2OC)cc1 | 0% | 0% | -15% | / | -9% | -7%
SMILES | NPC1 prom act | Rab9 promoter act | FLuc counter | SMN2 splice up | ELG1 repair inh | ELG1 genotoxic
CCOC(=O)N1CCN(C(=O)CNC(=O)c2nn(-c3ccc(OC)c(Cl)c3)c(=O)c3ccccc23)CC1 | 6% | 19% | 4.8µM* | / | ? | 1%
O=C1c2ccccc2-c2ccc(C(=O)N3CCCCC3)cc21 | ? | ? | 27µM* | 12% | ? | ?
CCOC(=O)C1CCCN(C(=O)CN2C(=O)c3ccccc3C2=O)C1 (stereo not given) | -1% | 18% | 0% | 18% | 5% | -6%
Cn1cccc1C(=O)N1CCC[C@@]2(CCN(C(c3ccccc3)c3ccccc3)C2)C1 | / | / | / | -17% | / | /
Cc1ccnn1CC(=O)N/N=C/c1cccs1 | 0% | -6% | 0% | 6% | 9% | -1%
Cc1cccc(C(=O)Nc2ccc(C(=O)N/N=C/c3ccc4c(c3)OCO4)cc2)c1 | 0% | -5% | -7% | / | 8% | 8%
Cc1ccc(S(=O)(=O)N[C@@H](Cc2ccccc2)C(=O)CCl)cc1 | -25%[46.1 µM] | -41%[46.1 µM] | -14% | -57% | 16µM* | 0%
CCC(=O)Nc1ccc2ccccc2c1 | 4% | 1% | ? | 29% | ? | 13%
Cc1ccc(C)c(NC(=O)c2cnc3n(c2=O)CCS3)c1 | ? | 4.5µM* | -18% | ? | ? | 15%
COc1ccc(Cl)cc1C(=O)NCc1ccco1 | 2% | -1% | -6% | / | ? | 2%
CCOC(=O)c1cnc2c(Cl)cc(Cl)cc2c1Nc1cc(C(=O)O)ccc1C | / | / | 12µM* | -7% | / | /
Cc1nn(CC(=O)NCC(C)c2ccccc2)c(=O)c2cc3ccccc3n12 (stereo not given) | / | / | -1% | 6% | / | /
Cc1cccc(NC(=O)Cn2nnc(C(=O)Nc3ccccc3Br)c2N)c1C | / | / | -1% | / | / | /
CC(C)(C)C(=O)Nc1cccc(-c2nc3ccccc3[nH]2)c1 | 11% | 5% | 15µM* | 29% | -12% | 0%
CCc1cc2c(=O)c(-c3ccc4c(c3)OCCO4)c(C)oc2cc1OS(C)(=O)=O | 0% | 0% | -19% | -24% | 23µM* | -3%
CCCCC#Cc1nc(NC)c2ncn([C@@H]3O[C@H](CO)[C@@H](O)[C@H]3O)c2n1 | 4%[46.1 µM] | 0%[46.1 µM] | / | / | / | /
COc1ccc(/C=C2/C(=O)N(c3ccccc3)N=C2C)cc1Br | -7% | -4% | 13µM* | / | ? | 16%
CCOc1ccc(-c2nc(-c3cccnc3)no2)cc1 | 0.63µM* | 0.56µM* | 0.95µM* | 1µM* | ? | ?
CCn1nnnc1SCC(=O)c1ccc(C)cc1 | ? | ? | 15µM* | 3% | ? | ?
CCOC(=O)c1ccc(NC=C2C(=O)OC3(CCCCC3)OC2=O)cc1 | 0% | -4% | 1% | -8% | -10% | 4%
COc1ccc(C(=O)Nc2cc(OC)cc(OC)c2)cc1 | 2µM* | 1.8µM* | 4.8µM* | 25µM* | ? | ?
CC(C)(C)c1ccc(C(=O)NCc2ccccc2)cc1 | 23% | 6.3µM* | 11µM* | / | ? | 17%
CCN1CCN(C(=O)c2c(C)nn(-c3ccc(F)cc3)c2-n2cccc2)CC1 | / | / | -5% | / | / | /
CCN1/C(=C/C(=O)c2ccco2)Sc2ccccc21 | 4% | ? | 24µM* | 14% | ? | 0%

Source: PubChem (National Center for Advancing Translational Sciences (NCATS))
